# Screening results deposited in PubChem BioAssay by National Center for Advancing Translational Sciences (NCATS).
# Pol kappa inh: qHTS for Inhibitors of Polymerase Kappa | DNA polymerase kappa (Homo sapiens), Q9UBT6 | purified Pol kappa, fluorescent DNA synthesis assay, 10 min | Potency, µM (top dose mostly 107 µM), for the others: at the highest dose activity, negative = inhibition, hits mostly inhibitors | 0.53% of 400,000 active; note: potency is the fitted concentration of half-maximal effect; % is set by controls: 0 for no effect and ±100 for the full control effect
#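 Inhibition of 10 nM Pol kappa is measured by a fluorescent read-out at 0 and 10 min following addition of 50 nM substrate (final), with a 15-min room-temperature compound preincubation.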
# FEN1 inhibitor: qHTS Assay for the Inhibitors of Human Flap endonuclease 1 (FEN1); Potency, µM (highest dose often 114 µM), for inactives: at the highest dose activity change, negative = inhibition, hits mostly inhibitors; Recombinant FEN1 flap cleavage, fluorescence, 15 min; P39748; 0.35% of 390,000 active; note: potency is the fitted concentration of half-maximal effect; % is set by controls: 0 for no effect and ±100 for the full control effect; nearly all actives have a fitted effect of over 65% in size
# Target sequence (P39748 whole entry, looked up): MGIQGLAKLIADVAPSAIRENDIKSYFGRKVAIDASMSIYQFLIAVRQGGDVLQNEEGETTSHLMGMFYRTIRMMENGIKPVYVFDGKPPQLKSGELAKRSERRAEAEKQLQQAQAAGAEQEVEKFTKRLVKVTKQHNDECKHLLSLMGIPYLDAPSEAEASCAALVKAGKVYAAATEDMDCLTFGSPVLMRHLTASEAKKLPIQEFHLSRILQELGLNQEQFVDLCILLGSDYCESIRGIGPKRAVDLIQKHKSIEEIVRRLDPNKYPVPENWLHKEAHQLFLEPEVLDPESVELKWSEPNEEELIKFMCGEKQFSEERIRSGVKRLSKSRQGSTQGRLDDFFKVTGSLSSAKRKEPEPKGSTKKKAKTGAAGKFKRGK
#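 With each library titrated from low to high concentration, compounds met 10 nM FEN1 for 15 min at room temperature before 50 nM substrate was added; readings at 0 and 15 min fed four-parameter Hill curve fits.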
# Pol beta inh-1: qHTS Assay for Inhibitors of DNA Polymerase Beta | P06746 | Pol beta primer extension/strand displacement, fluorescence kinetic | Potency, µM (series often up to 114 µM), without a hit: at the highest dose activity change, negative = inhibition, most hits filed as inhibitors | 1.3% of 340,000 active; note: potency is the fitted concentration of half-maximal effect; % is set by controls: 0 for no effect and ±100 for the full control effect
#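 Pol beta (10 nM) and compounds were preincubated 15 min at room temperature, then 50 nM substrate (final) started primer extension/strand displacement. Reads were taken at 0 and 10 min; concentration-response data were fitted to a four-parameter Hill equation.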
# WRN inhibitor: qHTS for Inhibitors of WRN Helicase | Potency, µM (series often up to 114 µM), for inactives: at the highest dose activity change, negative = inhibition, usual class: inhibitors | 0.46% of 360,000 active | WRN helicase unwinding, fluorescent forked duplex, kinetic | Bifunctional 3'-5' exonuclease/ATP-dependent helicase WRN (Homo sapiens), Q14191 | AID 651768, 2012; note: potency is the fitted concentration of half-maximal effect; % is set by controls: 0 for no effect and ±100 for the full control effect; nearly all actives have a fitted effect of over 55% in size
#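 Enzyme (20 nM final) and test compound sit together 15 min at room temperature before substrate addition. Substrate is a single-forked duplex oligonucleotide (100 nM) labelled with fluorophore and quencher, with 2 mM ATP; helicase unwinding raises red fluorescence, read kinetically.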
# POLH inh: qHTS for Inhibitors of Polymerase Eta | AID 588591, 2011 | Potency, µM (highest dose often 114 µM), without a hit: at the top dose activity change, negative = inhibition, hits mostly inhibitors | DNA polymerase eta (Homo sapiens), Q9Y253 | recombinant Pol eta, fluorescent DNA replication assay | 1.2% of 390,000 active; note: potency is the fitted concentration of half-maximal effect; % is set by controls: 0 for no effect and ±100 for the full control effect
#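 Pol eta at 10 nM preincubated with compounds 15 min at room temperature; reaction started with fluorescent substrate (50 nM final) and read kinetically at 0 and 10 min.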
# Pol iota inh: qHTS for Inhibitors of Polymerase Iota; Pol iota fluorescent replication assay, 10 min; 1% of 390,000 active; DNA polymerase iota (Homo sapiens), Q9UNA4; Potency, µM (series often up to 115 µM), for the others: at the top dose activity, negative = inhibition, usual class: inhibitors; note: potency is the fitted concentration of half-maximal effect
#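 Fluorescent replication assay read twice, at 0 min and 10 min after adding 50 nM (final) substrate. Enzyme (10 nM) and compounds were first incubated 15 min at room temperature; enzyme-free buffer wells were negative controls.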
# Pol beta inh-2: Inhibitors of DNA Polymerase Beta: Hit validation | shares compounds with Pol beta inh-1 | Pol beta primer extension/strand displacement, fluorescence kinetic | Potency, µM, usual class: inhibitors | 87% of 250 active | AID 540280, 2011; calls by dose curve; note: potency is the fitted concentration of half-maximal effect
# Klenow inh: Inhibitors of DNA Polymerase Beta: Hit Validation in Klenow Fragment Assay; AID 540300, 2011; 250 tested, under 10 active; activity change, negative = inhibition, % at 57.1 µM; shares compounds with Pol beta inh-1; Klenow exo- polymerase counter-screen, fluorescent DNA substrate
# HIV RT inh: Inhibitors of DNA Polymerase Beta: Hit Validation in HIV-RT Assay. HIV-1 RT polymerase activity, counter-screen. 250 tested, under 10 active. shares compounds with Pol beta inh-1. activity % (negative = inhibition, positive = activation), % at 57.1 µM. AID 540301, 2011
# POLB valid: Inhibitors of DNA Polymerase Beta: Hit Validation in Radiolabeled Extension Assay. shares compounds with Pol beta inh-1. radiolabeled primer extension gel assay, phosphorimager. inhibition, % at 10 µM. 91% of 110 active. AID 540325, 2011;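 active = inhibition at 10 µM of 30% or more; inconclusive = no clear call, values can overlap the other calls; inactive = inhibition at 10 µM under 30%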
# Numbers without * were called inactive; u = inconclusive; x = not tested or not shown; [ ] = remark or other dose. Rows were chosen to be rich in hits. Some 2.4% of all compounds tested hit in one or more screens of this group. Unless noted, calls come from the whole dose curve; as a rule, active = well fitted curve in the direction sought with a large enough effect; inconclusive = small, poorly fitted or top-dose-only effect, or another doubt; inactive = no such curve, though single readings can be large; an effect the other way counts as inactive or inconclusive.
SMILES,Pol kappa inh,FEN1 inhibitor,Pol beta inh-1,WRN inhibitor,POLH inh,Pol iota inh,Pol beta inh-2,Klenow inh,HIV RT inh,POLB valid
COc1cc(OC)c(OC)cc1/C=C1\Oc2cc(OS(C)(=O)=O)ccc2C1=O,u,-29%,11µM*,u,50µM*,20µM*,35*,-30,17,96*
COc1cc2ncnc(N3CCN(C(=O)Nc4ccc(Oc5ccccc5)cc4)CC3)c2cc1OC,-18%,-1%,x,x,x,16%,x,x,x,x
CC[C@@H](C)[C@H](NS(=O)(=O)c1cccc2ccccc12)C(=O)N[C@H](C=O)Cc1c[nH]c2ccccc12,4%[19.4 µM],x,x,x,x,x,x,x,x,x
COc1ccc(CN(Cc2ccccc2)C(=O)c2ccc(NC(C)=O)cc2)cc1COc1ccc(NC(C)=O)cc1,-22%,-12%,x,x,x,26%,x,x,x,x
O=C1CC(=Nc2ccc([N+](=O)[O-])cc2)NN1c1c(Cl)cc(Cl)cc1Cl,x,x,x,4%,79µM*,x,x,x,x,x
Cc1cc(-c2nc3c4c5c(sc4[nH]c(=O)n3n2)CCC5)c(C)o1,u,u,3.5µM*,u,13µM*,13µM*,32*,-17,27,23
O=[N+]([O-])c1cc(CN2CCOCC2)c2cccnc2c1O,u,28µM*,2.5µM*,-23%,8.9µM*,u,4.5*,11,20,x
O=C(Nc1nc(-c2ccco2)c(-c2ccco2)s1)C1CC(=O)N(c2ccc3c(c2)OCCO3)C1 (stereo not drawn),20µM*,u,8.9µM*,13µM*,8.9µM*,7.9µM*,u,-26,-3,97*
C=CCn1c(=NC(=O)c2sc3ccccc3c2Cl)sc2cc(S(N)(=O)=O)ccc21,u,-14%,8.9µM*,-33%[57.1 µM],u,26%,14*,-9,44,x
O=C(Cc1ccccc1Nc1c(Cl)cccc1Cl)OCO/N=[N+](\[O-])N1CCCC1,-15%,-29%,x,x,x,u,x,x,x,x
COC(=O)c1ccc(CSc2nc3scc(-c4cccs4)c3c(=O)[nH]2)o1,u,-9%,20µM*,u,u,u,32*,-9,22,98*
Cc1ccc(CNc2ncnc3onc(C)c23)cc1,9%,4%,14%,x,-6%,25%,x,x,x,x
CC(C)C1=CC2=CC[C@@H]3[C@](C)(CCC[C@@]3(C)C(=O)O)[C@H]2CC1,-4%[60.1 µM],x,x,x,x,x,x,x,x,x
O=C(CCCCCCCCC(=O)N/N=C/c1ccco1)N/N=C/c1ccco1,-26%,0%,50µM*,u,-12%,u,x,x,x,x
COc1ccc(-c2c[n+]3c4n2CCCCC4=C(c2ccccc2)C3)cc1,-6%,-1%,11µM*,-2%,0%,9%,x,x,x,x
CC1CC(=O)c2c(cc3c(-c4c(O)cc(O)c5c(O)c6c(cc45)OC(C)CC6=O)c(O)cc(O)c3c2O)O1 (stereo not drawn),u,14µM*,18µM*,u,10µM*,1.1µM*,x,x,x,x
CC(C)n1c(=S)[nH]c2scc(-c3cccs3)c2c1=O,u,-7%,7.9µM*,-33%,18µM*,20µM*,22*,4,10,98*
COc1ccc(C(=O)Nc2ccc3c(c2)C(=O)c2ccccc2C3=O)cc1OC,-10%,-15%,2.2µM*,-33%,u,-5%,22*,-15,23,70*
COc1ccccc1-c1nnc2n1N=C(c1ccc(O)c(O)c1)CS2,25µM*,-6%,4µM*,22µM*,8.9µM*,13µM*,25*,-22,-15,37*
N#Cc1ccccc1-c1ccc2ncnc(NCc3cccs3)c2c1,-25%[60.1 µM],x,x,x,x,x,x,x,x,x
CCn1cc(C(=O)NCc2ccco2)c(=O)c2cc(F)c(N3CCN(C(=O)c4ccco4)CC3)cc21,u,-11%,14µM*,u,u,u,u,-36,33,x
O=C(Nc1cccc(-c2nc3ccccc3[nH]2)c1)c1cccc(NC(=O)c2ccco2)c1,u,u,13µM*,-30%,50µM*,u,32*,-9,62,x
CCOC(=O)c1ccc(N(C(=O)c2ccccc2)c2ccccc2)cc1,-15%,-27%,x,x,x,u,x,x,x,x
CCOc1ccc(C(=O)Nc2ccc(NC(=O)c3ccccc3)c(C)c2)cc1[N+](=O)[O-],-2%,-4%,20µM*,-28%,-23%,153%,18*,-3,42,x
CCOC(=O)c1c(C)[nH]c(C)c1S(=O)(=O)NCC(=O)Nc1ccc(C)c(N(C)C)c1,-11%,-3%,-21%,x,-12%,9%,x,x,x,x
Cc1cc(C)c2nc(N3CCCC(C(=O)NCc4cccc(Cl)c4)C3)sc2c1 (stereo not drawn),3%,-6%,16%,x,-11%,12%,x,x,x,x
Cc1ccc2c(c1)c1c3n2CCN(C(=O)CN2CCN(C)CC2)C3CCC1 (stereo not drawn),-18%,-2%,20%,0%,8%,13%,x,x,x,x
O=c1[nH]c(C(Cl)Cl)nc2sc3c(c12)CCN(Cc1ccccc1)C3,u,-32%,13µM*,-36%,40µM*,u,16*,-5,4,x
COC(=O)c1sccc1-c1ccc(C(=O)Nc2cccc(Cl)c2)o1,-29%,u,14µM*,u,u,u,18*,0,31,x
